Structures are written as SMILES. The campaign covered roughly 1,300 compounds. About 1,000 (77%) were called active. About 7% were inconclusive and are not listed. The calls are words filed in the database; no cut-off is given here. The set was probably picked from earlier hits. Only a sample is shown.

For this assay, the system named is Giardia. The assay can be described thus: qHTS of small molecules that selectively kill Giardia lamblia: Hit Validation. [Related pubchem assays (depositor defined):AID540272]. The class given is functional. The following applies: read-out: Potency. On the technique in general: In qHTS, concentration-response curves come from the screen itself.
`CCCc1nnc(NC(=O)C2C(=O)c3cccc4c3N(CC4)C2=O)s1` (stereo unspecified): the AC50 is 16.3 µM (active).
